Assay [1] can be described thus: E. coli DRC41 culture turbidity changes, primary screen, E. coli filamentation inducer project, strain DRC41, OD650, 48 h (AID 1152).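 Note: E. coli MC1000 strain DRC41 lacking acrAB efflux pump and sulA.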 Particulars: E. coli DRC41 (acrAB sulA), higher = more signal, called active from +8 up or from −8 down.
Assay [2] is described as follows: small-molecule binders of probe aLefty1, primary screen, biochemical, small-molecule microarray, 635/667 nm fluorescence (AID 1153).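 Note: score merges spot fluorescence with signal-to-noise ratio from the scanned slide images.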 The note with it: higher = more signal.
Assay [3] is described as follows: PSAC antagonists in infected red cells, primary screen, cell-based, P. falciparum Indochina, OD700, 1 h (AID 1154). The note with it: P. falciparum Indochina infected RBC osmotic lysis, higher = more signal, called active from +8 up or from −8 down.
A short description of assay [4]: PSAC antagonists in infected red cells, primary screen, cell-based, P. falciparum Indochina, OD700, 2 h (AID 1155).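 Note: lysis reports solute entry through the parasite surface anion channel PSAC; channel blockers reduce lysis of infected cells.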 Particulars: P. falciparum Indochina infected erythrocytes, osmotic lysis OD700; higher = more signal, called active from +8 up or from −8 down.
Assay [5] is described as follows: osmotic lysis modulators in infected erythrocytes, primary screen, PSAC antagonist project, cell-based, P. falciparum Indochina, OD700, 3 h (AID 1156). Particulars: higher = more signal, called active from +8 up or from −8 down.
Assay [6] is described as follows: PSAC antagonists in infected red cells, primary screen, cell-based, P. falciparum Indochina, OD700, 18 h (AID 1157). Particulars: P. falciparum Indochina infected erythrocytes, osmotic lysis OD700, 18 h; higher = more signal, called active from +8 up or from −8 down.
Assay [7] can be described thus: modulators of S6 phosphorylation in cells, primary screen, cell-based, A549, cytoblot, luminescence, serum-stimulated (AID 1158).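 Note: serum-stimulated A549 lung adenocarcinoma cells; signal is phosphorylated S6 detected by cytoblot immunostaining with HRP secondary.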 Particulars: A549 phospho-S6 cytoblot, 5 h, higher = more signal.
In assay [8] the target is NADPH oxidase 2 (Homo sapiens) (UniProt P04839). Kind of assay: NOX2-dependent H2O2 signal modulators, primary screen, NOX inhibitor project, cell-based, HEK293-NOX2, PMA-stimulated, Amplex Red fluorescence (AID 1159). Note: test concentration not given here. The note with it: 45 min, higher = more signal, called active from +8 up or from −8 down.
NADPH oxidase 2 (Homo sapiens), sequence (P04839 whole entry, looked up): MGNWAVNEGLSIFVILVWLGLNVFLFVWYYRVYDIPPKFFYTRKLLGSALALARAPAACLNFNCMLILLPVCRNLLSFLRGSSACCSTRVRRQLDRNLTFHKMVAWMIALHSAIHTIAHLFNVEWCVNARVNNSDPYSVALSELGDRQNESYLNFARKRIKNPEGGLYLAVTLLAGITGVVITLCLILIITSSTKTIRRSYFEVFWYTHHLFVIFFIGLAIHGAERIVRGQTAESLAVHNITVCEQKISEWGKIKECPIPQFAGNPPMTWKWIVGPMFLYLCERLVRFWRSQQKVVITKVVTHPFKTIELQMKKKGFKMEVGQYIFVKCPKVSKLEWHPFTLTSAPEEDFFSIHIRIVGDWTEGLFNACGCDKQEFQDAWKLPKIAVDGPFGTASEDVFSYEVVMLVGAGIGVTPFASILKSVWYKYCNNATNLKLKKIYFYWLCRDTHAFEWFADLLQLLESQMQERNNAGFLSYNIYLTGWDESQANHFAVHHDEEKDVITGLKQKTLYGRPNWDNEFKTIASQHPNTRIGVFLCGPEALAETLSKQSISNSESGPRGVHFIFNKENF
For assay [9], the target named is NADPH oxidase 4 (Homo sapiens) (UniProt Q9NPH5). Kind of assay: NOX4-dependent H2O2 signal modulators, primary screen, NOX inhibitor project, cell-based, HEK293-NOX4, tetracycline-induced, Amplex Red fluorescence (AID 1160). Particulars: 45 min, higher = more signal, called active from +8 up or from −8 down.
NADPH oxidase 4 (Homo sapiens), sequence (Q9NPH5 whole entry, looked up): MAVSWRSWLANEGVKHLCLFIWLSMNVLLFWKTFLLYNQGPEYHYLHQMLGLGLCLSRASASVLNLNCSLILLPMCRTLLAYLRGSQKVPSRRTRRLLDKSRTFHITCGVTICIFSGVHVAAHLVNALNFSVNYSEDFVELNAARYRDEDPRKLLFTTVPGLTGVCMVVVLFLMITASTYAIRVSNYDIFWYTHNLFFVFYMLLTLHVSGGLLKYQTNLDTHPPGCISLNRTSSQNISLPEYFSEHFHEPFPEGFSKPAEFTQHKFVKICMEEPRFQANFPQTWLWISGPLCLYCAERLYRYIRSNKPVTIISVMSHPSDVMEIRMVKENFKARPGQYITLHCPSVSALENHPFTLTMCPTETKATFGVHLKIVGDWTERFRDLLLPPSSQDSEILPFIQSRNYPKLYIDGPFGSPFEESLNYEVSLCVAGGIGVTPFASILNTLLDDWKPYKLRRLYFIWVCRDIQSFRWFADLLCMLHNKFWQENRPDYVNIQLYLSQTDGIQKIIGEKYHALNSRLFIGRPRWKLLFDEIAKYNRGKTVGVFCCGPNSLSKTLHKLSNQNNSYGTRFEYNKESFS
Assay [10] addresses NADPH oxidase 5 (Homo sapiens) (UniProt Q96PH1). Kind of assay: NOX5-dependent H2O2 signal modulators, primary screen, NOX inhibitor project, cell-based, HEK293-NOX5, Amplex Red fluorescence (AID 1161). The note with it: HEK293-NOX5, ionomycin, 45 min, higher = more signal.
A short description of assay [11]: A549 cell viability effects, profiling panel, calcein-AM fluorescence, 48 h, basal (AID 1162). Note: test concentration not given here. Particulars: higher = more signal.
A short description of assay [12]: adipocyte viability effects, profiling panel, cell-based, 3T3-L1 adipocytes, calcein-AM fluorescence, 48 h, basal (AID 1163). Note: test concentration not given here. The note with it: 3T3-L1 adipocytes viability, higher = more signal.
Assay [13] in a line: HepG2 cell viability effects, profiling panel, calcein-AM fluorescence, 48 h, basal (AID 1164). Note: test concentration not given here. Particulars: higher = more signal.
Assay [14] can be described thus: MM1S cell viability effects, profiling panel, calcein-AM fluorescence, 48 h, basal (AID 1165).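 Note: viability of MM1S multiple myeloma cells under basal unstimulated conditions; test concentration not given here.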 The note with it: higher = more signal.
The nature of assay [15]: basal RPMI8226 viability, no added stimulus, profiling panel, cell-based, calcein-AM fluorescence, 48 h, PK04 Diversity Set (AID 1166).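 Note: cells grown under basal conditions without added stimulus; test concentration not given here.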 Particulars: RPMI8226 myeloma viability, higher = more signal.
A short description of assay [16]: basal HepG2 mitochondrial membrane potential changes, profiling panel, cell-based, JC-1 fluorescence, 24 h, 100 nL compound (AID 1167). Note: test concentration not given here. The note with it: higher = more signal.
Assay [17] can be described thus: basal 3T3-L1 adipocyte mitochondrial potential changes, profiling panel, cell-based, JC-1 fluorescence, 3T3-L1 adipocytes, 24 h, 100 nL compound (AID 1168). Note: test concentration not given here. The note with it: JC-1 mitochondrial fluorescence, higher = more signal, called active from +8 up or from −8 down.
Assay [18] is described as follows: basal RPMI8226 mitochondrial membrane potential changes, profiling panel, cell-based, JC-1 fluorescence, 24 h, 100 nL compound (AID 1169). Note: test concentration not given here. The note with it: RPMI8226 myeloma, JC-1 mitochondrial potential fluorescence, higher = more signal.
Assay [19] is described as follows: basal MM1S mitochondrial membrane potential changes, profiling panel, cell-based, JC-1 fluorescence, 24 h, 100 nL compound (AID 1170). Note: test concentration not given here. Particulars: higher = more signal.
The nature of assay [20]: A549 lung cancer cell viability effects, profiling panel, resazurin fluorescence, 24 h, PK04 Diversity Set (AID 1171). Note: test concentration not given here. The note with it: higher = more signal, called active from +8 up or from −8 down.

The values that follow come from PubChem BioAssay.

Calls of active or inactive are those of the source.

NADPH oxidase 5 (Homo sapiens), sequence (Q96PH1 whole entry, looked up): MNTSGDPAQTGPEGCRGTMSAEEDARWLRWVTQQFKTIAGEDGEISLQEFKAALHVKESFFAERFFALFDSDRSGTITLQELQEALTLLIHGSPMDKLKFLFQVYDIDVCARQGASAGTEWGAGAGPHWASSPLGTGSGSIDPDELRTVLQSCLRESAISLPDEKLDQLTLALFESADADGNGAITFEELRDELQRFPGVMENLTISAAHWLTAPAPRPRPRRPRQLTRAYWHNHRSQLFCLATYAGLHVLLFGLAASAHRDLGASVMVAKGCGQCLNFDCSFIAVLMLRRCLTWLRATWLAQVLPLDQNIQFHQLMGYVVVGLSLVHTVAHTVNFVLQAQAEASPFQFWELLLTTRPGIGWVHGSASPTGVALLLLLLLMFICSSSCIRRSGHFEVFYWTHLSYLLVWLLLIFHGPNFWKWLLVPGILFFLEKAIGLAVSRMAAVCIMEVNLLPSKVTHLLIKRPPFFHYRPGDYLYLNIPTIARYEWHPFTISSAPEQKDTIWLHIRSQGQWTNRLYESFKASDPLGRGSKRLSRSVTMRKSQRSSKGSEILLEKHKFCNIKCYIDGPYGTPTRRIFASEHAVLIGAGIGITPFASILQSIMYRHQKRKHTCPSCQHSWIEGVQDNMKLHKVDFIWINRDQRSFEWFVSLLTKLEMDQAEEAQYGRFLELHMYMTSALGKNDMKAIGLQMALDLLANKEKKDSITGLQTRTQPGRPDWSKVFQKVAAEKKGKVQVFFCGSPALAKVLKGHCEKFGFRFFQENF

In the case of `COc1ccc(COC(=O)NN=C2C[C@@H](O)[C@@H](O)[C@@H]3[C@@H]4C(=O)N(Cc5ccccc5)C(=O)[C@@H]4CC[C@H]23)cc1`, the z-score was -0.0671 (inactive) in [1]; 8.9 (active) in assay [3]; 0.507 (inactive) in assay [4]; -1.3 (inactive) in [5]; -1.17 (inactive) in [6]; -0.411 in assay [7]. The z-score in assay [8] is 1.43 (inactive); in assay [9], 0.954 (inactive); in assay [10], 0.729; in assay [11], 0.203; in [12] it was 0.649; in [13], -0.462. Further, the z-score in assay [14] is 0.451; in assay [15], -1.27; in assay [16] it was 0.646; in assay [17] it was -0.585 (inactive); in assay [18], 0.365; in [19] it was -0.592. For the same molecule, the z-score in assay [20] was 1.03 (inactive). Further, in assay [2], the composite z-score amounted to 0.641.
Turning to `COc1ccc(O[C@H]2C=C[C@@H](c3ccccc3)O[C@@H]2CON=C2[C@H]3CCn4c(=O)n(-c5ccccc5)c(=O)n4[C@H]3[C@H](O)[C@@H]3O[C@H]23)cc1`, the z-score in [1] was -0.402 (inactive); in [3], 8.37 (active); in assay [4] it was 1.25 (inactive); in assay [5], 0.671 (inactive); in assay [6] it was 0.858 (inactive); in assay [7], -0.511. Moreover, the z-score is -1.37 (inactive) in assay [8]; -0.132 (inactive) in [9]; -0.17 in assay [10]; 0.455 in assay [11]; -0.669 in assay [12]; -0.0924 in assay [13]. For the same molecule, the z-score in [14] is -2.98; in assay [15], -1.37; in [16] it was -0.0967; in assay [17], 0.112 (inactive); in [18], -0.921; in assay [19] it was -0.429. In addition, in assay [20], the z-score was -1.55 (inactive). Further, in assay [2], the composite z-score was -0.012.
For the molecule `C[C@@H]1CC[C@H]2C(=O)O[C@@H](Cc3ccccc3)CN2[C@H]1c1ccc(Br)cc1`, the z-score was -0.28 (inactive) in [1]; 2.26 (inactive) in assay [3]; 0.935 (inactive) in assay [4]; 0.277 (inactive) in [5]; 0.563 (inactive) in [6]; -0.536 in assay [7]. Besides, the z-score in assay [8] is -0.251 (inactive); in assay [9] it was -0.286 (inactive); in [10], -0.621; in assay [11], 0.442; in assay [12] it was 0.185; in [13], 0.828. Moreover, the z-score in assay [14] is -0.591; in assay [15], -0.323; in assay [16], -0.225; in [17], 0.276 (inactive); in assay [18] it was 0.231; in [19], 0.697. In assay [20], the z-score was 0.539 (inactive). The molecule further returned a composite z-score in assay [2] of -0.148.
As for `C#CCCCON=C1C[C@@H](O)[C@@H](O)[C@@H]2[C@@H]3C(=O)N(Cc4ccccc4)C(=O)[C@@H]3CC[C@@H]12`, the z-score in assay [1] is 0.292 (inactive); in assay [3], 0.564 (inactive); in [4] it was 0.579 (inactive); in [5], -0.292 (inactive); in assay [6], 0.06 (inactive); in [7], -0.507. Also, the z-score was -0.727 (inactive) in [8]; 0.47 (inactive) in assay [9]; 0.551 in assay [10]; 0.307 in [11]; -0.198 in assay [12]; -0.732 in [13]. For the same molecule, the z-score is -0.488 in [14]; 0.199 in assay [15]; 0.793 in [16]; 0.89 (inactive) in [17]; -0.323 in assay [18]; -0.467 in [19]. The z-score in assay [20] was 0.37 (inactive). Also, in [2], the composite z-score is -0.0479.
With `Cc1cc2c(nc1C)CCCCN2CC(C)ON=C[C@@H](C)[C@H](OCc1ccccc1)C(C)C` (stereo not given in full), the z-score in [1] is -0.0958 (inactive); in assay [3] it was 1.34 (inactive); in [4], 0.147 (inactive); in assay [5], 0.472 (inactive); in assay [6], 0.171 (inactive); in assay [7], -0.732. Besides, the z-score was -0.892 (inactive) in assay [8]; -0.45 (inactive) in assay [9]; -3.3 in assay [10]; -0.672 in assay [11]; -0.44 in assay [12]; -1.27 in assay [13]. The z-score is -2.94 in assay [14]; -3.77 in assay [15]; -1.91 in assay [16]; -1.4 (inactive) in assay [17]; -0.262 in assay [18]; 0.034 in [19]. The z-score in assay [20] is 4.05 (inactive). Also, in [2], the composite z-score is -0.8.
For the molecule `CO[C@@H]1COC(=O)[C@H](CCSC)NC(=O)CC=C[C@@H](C)COC(=O)CCC[C@H]1C`, the z-score is 0.337 (inactive) in [1]; 19.7 (active) in assay [3]; 3.14 (inactive) in assay [4]; 2.07 (inactive) in assay [5]; 1.18 (inactive) in assay [6]; 0.016 in assay [7]. The z-score is -1.12 (inactive) in assay [8]; 0.369 (inactive) in [9]; -0.918 in [10]; 0.471 in assay [11]; -0.304 in assay [12]; -0.764 in assay [13]. For the same molecule, the z-score in assay [14] is -0.38; in [15], -0.687; in assay [16], 1.95; in [17], -0.688 (inactive); in [18], -0.194; in assay [19] it was -0.0804. Also, in assay [20], the z-score is 0.977 (inactive). The composite z-score in assay [2] was found to be 0.729.
Regarding `COc1cccc([C@H]2Oc3ccc(OC)cc3C(=NO[C@@H]3O[C@H](COC(C)=O)[C@@H](OC(C)=O)[C@H](OC(C)=O)[C@H]3OC(C)=O)[C@@H]2O)c1`, the z-score in assay [1] was -1.34 (inactive); in assay [3], 0.158 (inactive); in assay [4] it was -0.0728 (inactive); in assay [5], -0.362 (inactive); in assay [6], 0.146 (inactive); in assay [7], -1.09. Besides, the z-score was 0.484 (inactive) in assay [8]; 0.905 (inactive) in assay [9]; 0.486 in assay [10]; 0.679 in assay [11]; -0.375 in assay [12]; -0.104 in assay [13]. Moreover, the z-score was -0.525 in [14]; -0.476 in [15]; -0.515 in [16]; -3.37 (inactive) in assay [17]; -0.0523 in [18]; 0.0745 in assay [19]. Besides, the z-score in assay [20] is -0.416 (inactive). Moreover, the composite z-score in assay [2] was -0.191.
Turning to `C[C@@H](c1ccccc1)N1C(=O)[C@H]2[C@H]3[C@H](O)[C@H](O)CC(=NO[C@@H]4O[C@H](CO)[C@@H](O)[C@H](O)[C@H]4O)[C@H]3CC[C@H]2C1=O`, the z-score in [1] is 0.391 (inactive); in assay [3], -0.483 (inactive); in assay [4], -0.205 (inactive); in [5], -0.0944 (inactive); in assay [6], -0.0378 (inactive); in [7] it was -0.0015. Moreover, the z-score in [8] is 1.5 (inactive); in [9], -1.93 (inactive); in assay [10], -0.63; in assay [11] it was -0.306; in [12], 0.221; in [13], -0.492. Also, the z-score in assay [14] is 0.254; in assay [15], -0.599; in assay [16], -0.364; in assay [17], -0.507 (inactive); in assay [18] it was 0.0338; in assay [19], -0.15. Also, the z-score in [20] is -0.154 (inactive). This molecule also returned a composite z-score in assay [2] of 1.16.
